Our source for the binding signal values is article PMC7819943, “Rice protein-binding microarrays: a tool to detect cis-acting elements near promoter regions in rice”.

The full ranking holds about 39,000 sequences; the median of “fluorescence intensity (a.u.)” is about 4,300, and the highest 2% start at about 39,000. Shown is part of a subset that was picked to be rich in the highest values.

The target of the assay is T1, OsSMF1 (Oryza sativa, UniProt Q6ZLB0 1-436).
T1 sequence: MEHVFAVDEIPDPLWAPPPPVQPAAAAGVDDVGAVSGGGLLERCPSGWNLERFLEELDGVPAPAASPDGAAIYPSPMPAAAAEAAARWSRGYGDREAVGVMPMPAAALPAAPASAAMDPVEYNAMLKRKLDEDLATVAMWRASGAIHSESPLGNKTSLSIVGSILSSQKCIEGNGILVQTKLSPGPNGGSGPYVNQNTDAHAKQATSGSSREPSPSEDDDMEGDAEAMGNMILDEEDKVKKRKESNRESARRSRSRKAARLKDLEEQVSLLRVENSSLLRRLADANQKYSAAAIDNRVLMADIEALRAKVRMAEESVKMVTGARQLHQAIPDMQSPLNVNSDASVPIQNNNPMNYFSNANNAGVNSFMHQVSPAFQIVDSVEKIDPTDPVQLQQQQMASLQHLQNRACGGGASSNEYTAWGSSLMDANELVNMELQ
Nature of the assay: protein-binding microarray (RPBM); PBS, 2% BSA, 51.3 ng/ul salmon testes DNA, 50 uM zinc acetate, 200 nM TF, 25 C, 1 h; high values mean tight binding. To be noted: protein: recombinant; tags: N-terminal polyhistidine and DsRed monomer fusion (pET32a); chain copies: 2; label: CyDye5-dUTP incorporated in the synthesized complementary strand; 3' TTTTT single-stranded linker to array surface; dsDNA, one strand shown. The method in brief:
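Transcription factors, each fused N-terminally to a polyhistidine tag and DsRed, were expressed in E. coli BL21-CodonPlus and purified on Ni–NTA. A custom Agilent array was made double-stranded by primer extension with Cy5-dUTP and blocked with 2% BSA. It was incubated with 200 nM protein in PBS, 2% BSA, salmon testes DNA and 50 µM zinc acetate at 25 °C for 1 h, then washed. The binding signal is per-feature fluorescence intensity (arbitrary units) read on an Axon 4000B scanner.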
On to “TACTTAAGTGCCAAGTGTCAAAGTGTGTGTGGTTTTCTGCCGGAGTCACCTAGTGCAG”, for which the binding signal was 4130 fluorescence intensity (a.u.).

As for “CCTTAGACCTTCTGGATTACATCGTAAGCTGGCTTCTCCTCGGAGTCACCTAGTGCAG”, the binding signal is 3490 fluorescence intensity (a.u.).

In the case of “CCCTTCCTTCCTTCCTTTGCATCATCATCATCAACCCAATCGGAGTCACCTAGTGCAG”, the binding signal was 4440 fluorescence intensity (a.u.).

Regarding “TACTCTGCCAATCTAAATTAATGATGTATGATATGGTCTCCGGAGTCACCTAGTGCAG”, the binding signal is 4340 fluorescence intensity (a.u.).

With “TGTGTTCTCAATTTTGCGTGTTCTCAATGACACGTGAACACGGAGTCACCTAGTGCAG”, the binding signal is 5630 fluorescence intensity (a.u.).

On to “ATACTTGGACTATTCTCTTTCGGAAACTTGACTAGTTACACGGAGTCACCTAGTGCAG”, for which the binding signal was 43200 fluorescence intensity (a.u.).

Turning to “AGCAGTAACCACGAAAGCGCTCGGCTCCACACGCCACGCACGGAGTCACCTAGTGCAG”, the binding signal was 3280 fluorescence intensity (a.u.).

Take “TGTCAAATCATGACGCAATTAGGCTCAGAAGATTCGTCTCCGGAGTCACCTAGTGCAG”: the binding signal was 4030 fluorescence intensity (a.u.).

Consider “TGAAATGCTATGTTGGTCCAGACTTCCGCTACGAAGGAGACGGAGTCACCTAGTGCAG”, for which the binding signal was 65100 fluorescence intensity (a.u.).

For “CAACACCCGTCCGCCAGAGAAGACCATCGTGACGCCACTCCGGAGTCACCTAGTGCAG”, the binding signal was 4880 fluorescence intensity (a.u.).

Regarding “GCCGCTGCACCGCCCCAGCCTCCTCCTCCCCACCGATGCCCGGAGTCACCTAGTGCAG”, the binding signal is 3150 fluorescence intensity (a.u.).

For “CTTTCCCTATCTTTCTCCTCATCATATGTGTCATGATGCACGGAGTCACCTAGTGCAG”, the binding signal is 9020 fluorescence intensity (a.u.).

Consider “TCCCGCATGTGTTGTGTGATGTGTCTCGTCTCCGCCACCACGGAGTCACCTAGTGCAG”, for which the binding signal is 7960 fluorescence intensity (a.u.).

With “AAATCCGCCCTCGCCTCGCCCCGATCGATCCCCTCGATTCCGGAGTCACCTAGTGCAG”, the binding signal is 3810 fluorescence intensity (a.u.).

As to “GGGCTTGCCCATTACGCGTTGCTATAGACGCCCTTTCATTCGGAGTCACCTAGTGCAG”, the binding signal is 41600 fluorescence intensity (a.u.).

Consider “TCACATCCACGTATATTCCCTTCCCCTTCTCCAACCTTTCCGGAGTCACCTAGTGCAG”, for which the binding signal is 9390 fluorescence intensity (a.u.).

For “GCTACACTTAACGCTGTCCACAACTCCACATACGCGTTACCGGAGTCACCTAGTGCAG”, the binding signal is 3330 fluorescence intensity (a.u.).

Take “TAATTGGGGTGATGTGGCTAATTCTCAAAGCAGTTTTATACGGAGTCACCTAGTGCAG”: the binding signal was 5820 fluorescence intensity (a.u.).

“ATCGAATTGTCACGTAAGCGCCACGTCAATGCTACGTCAGCGGAGTCACCTAGTGCAG”: the binding signal is 26100 fluorescence intensity (a.u.).

As to “CAGTGCCGACTGCCGAGGCAGAGAGGCAGACAAAGTGACACGGAGTCACCTAGTGCAG”, the binding signal is 54900 fluorescence intensity (a.u.).

Consider “TAGTAGTACTATGTAACCGGTACAGTCACCAAAACAGGGTCGGAGTCACCTAGTGCAG”, for which the binding signal is 5260 fluorescence intensity (a.u.).

For the sequence “CGCATACCGGCCAGAAACACGACGGCGACGAGGTGCACTACGGAGTCACCTAGTGCAG”, the binding signal was 41500 fluorescence intensity (a.u.).

On to “TGTGGTGGCTGAGTCATCGTGGGATCCACGTGGGCCCCACCGGAGTCACCTAGTGCAG”, for which the binding signal is 24700 fluorescence intensity (a.u.).

As to “TCCGTGACACCGTGACAGCGTGGACGTTCATAACCTTCCACGGAGTCACCTAGTGCAG”, the binding signal was 9010 fluorescence intensity (a.u.).

On to “TTCTGATTAGGCTGCCACATTGGCGGCACGTGTGATAGCTCGGAGTCACCTAGTGCAG”, for which the binding signal is 45900 fluorescence intensity (a.u.).

As for “GAATCTAGTAGCTTGCATCCTTTACATCTTCTCATCCTGTCGGAGTCACCTAGTGCAG”, the binding signal is 32700 fluorescence intensity (a.u.).

With “TACAAAATCATCCATCAACCGCAAAATCAGATATCGACCGCGGAGTCACCTAGTGCAG”, the binding signal was 3800 fluorescence intensity (a.u.).

As for “ATAATGAAAATGAGAATTCATGCCAGCTCTGCAAAGTGGACGGAGTCACCTAGTGCAG”, the binding signal is 4780 fluorescence intensity (a.u.).

On to “CCCCTTCATGCCAGCACGCTCCCCACATCCACCCACCACCCGGAGTCACCTAGTGCAG”, for which the binding signal is 3320 fluorescence intensity (a.u.).

Turning to “CAATGCTAGCCGCGCAATCTGCGCGGGCCACCATGCTATTCGGAGTCACCTAGTGCAG”, the binding signal is 3430 fluorescence intensity (a.u.).

As for “TTTTGGATTCCCTTTTCATCCATGGATGCATGTGTTCCTTCGGAGTCACCTAGTGCAG”, the binding signal is 3220 fluorescence intensity (a.u.).

On to “GGGCACTCGAACCATCTAGTGCAGACGTGGTAACTGGCGCCGGAGTCACCTAGTGCAG”, for which the binding signal was 5510 fluorescence intensity (a.u.).

“CACCCACGAGCACACCCGTACCAGGGGACGAGGAGGTGGACGGAGTCACCTAGTGCAG”: the binding signal is 38300 fluorescence intensity (a.u.).

Regarding “CCCACCATTGCCGCCGTGTCCGGCAACCTAACGAACCTCGCGGAGTCACCTAGTGCAG”, the binding signal is 4100 fluorescence intensity (a.u.).

As for “AATGGATCTAGACTATATCTATCTAGATTCATTAGTATCACGGAGTCACCTAGTGCAG”, the binding signal was 45400 fluorescence intensity (a.u.).

Consider “ACCTGTGAATGTCTCTAGTGTGACGACTCTACTTCAGTTTCGGAGTCACCTAGTGCAG”, for which the binding signal is 4050 fluorescence intensity (a.u.).

“CACAGTGCACGCACGCAGCTACAAAGATGTCGTACGACCACGGAGTCACCTAGTGCAG”: the binding signal was 3260 fluorescence intensity (a.u.).

For the sequence “TTTTACATGATTGGATGACAAAGCCTATTTCGTTTTGTTGCGGAGTCACCTAGTGCAG”, the binding signal was 5400 fluorescence intensity (a.u.).

Take “TCCCCACATCACCCAACACGAGCTCACCACCACCACCACCCGGAGTCACCTAGTGCAG”: the binding signal is 3500 fluorescence intensity (a.u.).

Take “CATTATCTAAGTTTCTTTACGTCATTATCTTCGTTTAATTCGGAGTCACCTAGTGCAG”: the binding signal is 3230 fluorescence intensity (a.u.).

“TGTGACCGGTTTTGATTAGTTAAGGGACGCCGGGTATCTGCGGAGTCACCTAGTGCAG”: the binding signal was 31600 fluorescence intensity (a.u.).

“GCTTGCGCCAAAACCAAACATAGAGCAGCAATAGAGAGGACGGAGTCACCTAGTGCAG”: the binding signal is 3610 fluorescence intensity (a.u.).

In the case of “TTGGCGTGTGTGCAGCATTTGCGGCGGCGGCTGAGAAAGACGGAGTCACCTAGTGCAG”, the binding signal is 31100 fluorescence intensity (a.u.).

On to “CCGGCGGCAGTGGCCCGGCGGCGCCGCCACCTTCCGTGCCCGGAGTCACCTAGTGCAG”, for which the binding signal was 43700 fluorescence intensity (a.u.).

In the case of “GGAGTATCCATGCCAGCTAAGCGAGTTGTACAAGGCAAGCCGGAGTCACCTAGTGCAG”, the binding signal was 5690 fluorescence intensity (a.u.).

Turning to “GGTAGCTGATACAGGTATGCAGACGAAAGATCACACCTATCGGAGTCACCTAGTGCAG”, the binding signal was 32500 fluorescence intensity (a.u.).

In the case of “TCACCCTGTCCTCGTCACGTCCCATTTTACATCCACCACCCGGAGTCACCTAGTGCAG”, the binding signal was 6570 fluorescence intensity (a.u.).

In the case of “TCTACTCCTAAATCCACATCATCTTTAGCAAAAGCAACAACGGAGTCACCTAGTGCAG”, the binding signal is 4670 fluorescence intensity (a.u.).

For “TCCTTCTTCTTCTCCTTCCTCACTGCAACACTCTTCGGGGCGGAGTCACCTAGTGCAG”, the binding signal is 38900 fluorescence intensity (a.u.).

Regarding “CCGCACGCGCTCCCTTCACCCACCTCGATCGAGCTCCATGCGGAGTCACCTAGTGCAG”, the binding signal was 3570 fluorescence intensity (a.u.).

As for “ACCGAGTAGATCACTTCCGTGCAAGTTGGTTGACAAGTATCGGAGTCACCTAGTGCAG”, the binding signal was 3480 fluorescence intensity (a.u.).

As to “CCCTAGTCTCCTCCCTTGTACATAGGCAAATCCATACGCACGGAGTCACCTAGTGCAG”, the binding signal is 3640 fluorescence intensity (a.u.).

On to “GGTGGCGGCGCGGGCCGGGCGGCGGCGGCGGCGGCGGCTCCGGAGTCACCTAGTGCAG”, for which the binding signal was 40400 fluorescence intensity (a.u.).

Consider “TATGATTTTAAATTCGTCATACTCTAGTTAGCCTAGAAAACGGAGTCACCTAGTGCAG”, for which the binding signal was 3430 fluorescence intensity (a.u.).

Regarding “TTACTAGTACATTTAATATATTTATTTAATGTATTTGTATCGGAGTCACCTAGTGCAG”, the binding signal was 3140 fluorescence intensity (a.u.).

For the sequence “CATCGGTCATGGTGGCGTTGGTCATGTTGGCATGGCCGTCCGGAGTCACCTAGTGCAG”, the binding signal is 44000 fluorescence intensity (a.u.).

Regarding “GTTCTGTCTTAACCTGCTTTCATATTAATTGTTAAAGTTGCGGAGTCACCTAGTGCAG”, the binding signal is 3280 fluorescence intensity (a.u.).

For the sequence “GATTCGAGATTCAGGTAGGTTGTATAGTTCACGGGAGCAACGGAGTCACCTAGTGCAG”, the binding signal is 64500 fluorescence intensity (a.u.).

Regarding “TTTAATTCAAATGCCACCTAAGCACCACGTCAGCGAAACCCGGAGTCACCTAGTGCAG”, the binding signal is 42600 fluorescence intensity (a.u.).

Regarding “GCATGGTGGCGGCGGGAAGGAGGAGTGGGGCGGCGGGTGCCGGAGTCACCTAGTGCAG”, the binding signal was 3770 fluorescence intensity (a.u.).

With “ACTCCTCGGATAGGCGATGGCGGCCGCGGTCACCGCGCCACGGAGTCACCTAGTGCAG”, the binding signal was 3370 fluorescence intensity (a.u.).

On to “ACAAAATTTATTTCCAGGTGGCGTCTCCTCATTGGCCAGCCGGAGTCACCTAGTGCAG”, for which the binding signal was 4370 fluorescence intensity (a.u.).
